From PubChem
Shown is part of a subset that was picked to be rich in hits.
CBX7 inh: inhibitors of human CBX7 binding to H3K27me3 peptide. AlphaScreen His6-CBX7 / biotin-H3K27me3 peptide binding; hits give low values. AID 1224903. O95931. normalised signal (fraction of DMSO) (test concentration not listed). actives 1.1% (n = 66,000); in the data active = normalised signal below about 0.5
Target sequence (O95931 whole entry, looked up): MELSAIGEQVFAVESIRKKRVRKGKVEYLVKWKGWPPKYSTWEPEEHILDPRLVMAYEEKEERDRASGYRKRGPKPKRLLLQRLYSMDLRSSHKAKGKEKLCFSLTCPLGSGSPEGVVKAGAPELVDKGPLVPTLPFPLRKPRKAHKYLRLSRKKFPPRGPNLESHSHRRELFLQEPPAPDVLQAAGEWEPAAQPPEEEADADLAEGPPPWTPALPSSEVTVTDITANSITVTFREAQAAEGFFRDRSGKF
The depositor's hits bear a star; ! = not confirmed by another sample.

SMILES	CBX7 inh
Cc1nn(C)c(C)c1S(=O)(=O)N(CC(=O)NCC1CCCO1)c1ccc(C(C)C)cc1 (stereo not given)	0.98
Cc1ccc2[nH]c3c(c2c1)CCCC3NCc1ccc(F)cc1 (stereo not given)	0.43*
C=CCn1c(SCC(=O)Nc2ccc(F)c(Cl)c2)nnc1-c1cccnc1	1.1
Cc1ccc2[nH]c(C)c(CCNS(=O)(=O)c3ccc(F)cc3)c2c1	0.45*
Cc1ccc(-c2nnc(Nc3ccc(Cl)cc3)c3ccccc23)cc1S(=O)(=O)N1CCN(C)CC1	0.91
COc1ccc(-c2nn(C)c3sc(C(=O)NCCCN4CCc5ccccc5C4)cc23)cc1OC	0.93
COC(=O)Cc1nc(NCc2ccccc2)c2c3c(sc2n1)CCCC3	0.71
CCC(C)(C)C1CCc2oc3ccc(NS(=O)(=O)c4cccs4)cc3c2C1 (stereo not given)	0.42*
CCOc1ccc(CCNC(=O)c2nc(-c3ccccc3F)oc2C)cc1OCC	0.9
O=C(CSc1nccn1-c1ccc(F)cc1)Nc1cccc(Cl)c1	0.67
O=C1C(Oc2ccc(Cl)cc2)C(c2ccc3c(c2)OCO3)N1c1cccc(C(F)(F)F)c1 (stereo not given)	1.1
Cc1ccc(NC(=O)CSc2nccn2-c2ccc(F)cc2)cc1Cl	0.82
Cc1ccc(-c2nc(-c3c[nH]c4ccccc34)[nH]c2-c2ccc(C)cc2)cc1	0.37*
O=C(Nc1ccc(F)cc1)C1CC(=O)N(c2ccc(Cl)cc2)C1 (stereo not given)	0.99
Fc1ccccc1Nc1nc(-c2cccs2)cs1	0.98
CCOc1ccc(Nc2nc(-c3c(C)nc4sccn34)cs2)cc1	0.67
CCN1C(=O)c2ccccc2S(=O)(=O)c2ccc(C(=O)NCCc3ccc(C)cc3)cc21	1
Cc1cccc(S(=O)(=O)Nc2cccc(-c3cn4c(C)cccc4n3)c2)c1	0.95
CCCc1cc(-c2[nH]ncc2-c2ccc3c(c2)OCCCO3)c(O)cc1OC	0.47*
CC(C)(C)N1C(=O)c2ccc(C(=O)Nc3cccc(C(=O)O)c3)cc2C1=O	1
COc1ccccc1CNC(=O)CCN1N=C(c2ccccc2)CCC1=O	1
NC(=O)c1nnn(-c2nonc2N)c1CSc1nc2ccccc2o1	0.73
COc1cccc2c(S(=O)(=O)Nc3ccc(C(=O)O)cc3)ccnc12	0.12*
Cc1c(C(=O)Nc2ccc(Cl)cc2)sc2ncnc(N3CCOCC3)c12	1.1
CCOC(=O)c1cnc2ccc(OCC)cc2c1N1CCCCCC1	1.1
SMILES	CBX7 inh
Cc1ccc(Nc2nc(-c3c(C)nc4cc(C)ccn34)cs2)c(C)c1	0.42*!
Cc1ccc(NC(=O)CSc2nccn2-c2ccc(Cl)cc2)cc1	0.91
COc1ccc(-c2cc(C(=O)NC3CCCC3)no2)cc1	1.2
COc1ccc(C(=O)N2CC(=O)Nc3ccc(C)cc3C2c2ccc(F)cc2)c(OC)c1 (stereo not given)	0.3*
COc1cccc(-c2nnc(NC(=O)c3ccc(S(=O)(=O)N4CCOCC4)cc3)o2)c1	0.7
COc1ccc(NC2c3ccccc3C(=O)N2c2ccc(C)cn2)cc1OC (stereo not given)	0.94
O=C(NCc1cccnc1)c1cc(=O)[nH]c2ccc(S(=O)(=O)N3CCOCC3)cc12	0.99
Fc1ccccc1-c1nc(-c2ccccc2)c(-c2ccc(Sc3ccccc3)cc2)[nH]1	0.69
Cc1ccc(-c2nnc(Nc3ccc(C(=O)N(C)C)cc3)c3ccccc23)cc1S(=O)(=O)N(C)C	1
CCCOc1ccc(C(=O)Nc2cccc(-c3nc4cc(C)ccc4o3)c2)cc1	1
Cc1ccc(C(=O)c2oc3ccccc3c2NC(=O)COc2cc(C)cc(C)c2)cc1	1.2
CC(NC(=O)c1cc(-c2cccc(Br)c2)nc2ccccc12)c1ccccc1 (stereo not given)	1.2
O=C(CN1CCN(c2ccccc2)CC1)Nc1c2c(nc3c1CCC3)CCCC2	0.98
CCOC(=O)C1CCN(C(=O)c2cnn3c(C)c(Cc4ccc(C)cc4)c(C)nc23)CC1	0.93
Cc1ccc(N2C(=O)CC(NCCc3ccc(Cl)cc3)C2=O)cc1 (stereo not given)	1.1
CCOC(=O)c1[nH]c2c(c1Cc1ccccc1OC)C(=O)CC(c1ccc(Cl)cc1)C2 (stereo not given)	0.92
CC1CCN(c2oc(COc3cccc(Cl)c3)nc2C#N)CC1	0.57
COc1ccccc1-n1c(-c2ccc(C)cc2)cc2c1CC(C)(C)CC2=O	0.32*
NC(=O)c1c(NC(=O)c2ccc(Oc3ccccc3)cc2)sc2c1CCCC2	0.99
Cc1ccc(Cn2cc(CCC(=O)NCc3cccnc3)c3ccccc32)cc1	0.26*
CC1CCCN(S(=O)(=O)c2ccc(C(=O)Nc3nnc(-c4cccs4)o3)cc2)C1 (stereo not given)	1
Cc1nnc(Nc2cccc(O)c2)c2ccccc12	1
Cc1ccccc1OCCCCCc1c(C)n[nH]c1C	0.97
O=C1c2ccccc2C(Nc2cccnc2)N1c1cccnc1 (stereo not given)	0.069*
CCOC(=O)c1c(NC(=O)COc2ccc(Cl)cc2)sc2c1CCC(CC)C2 (stereo not given)	1.1
SMILES	CBX7 inh
COc1ccc2nc(N3CCC(C(=O)NCCN(C)C)CC3)sc2c1	0.98
COc1ccc(S(=O)(=O)N(C)CCc2ccccn2)cc1	0.94
Cc1ccc(Nc2nc(-c3cccc(N4C(=O)c5ccccc5C4=O)c3)cs2)cc1	0.67
CCc1nnc(NC(=O)c2cc(OC)c(OC)c(OC)c2)s1	0.99
Cc1ccccc1NC(=O)C1(N(Cc2ccccc2)C(=O)Cc2nc(N)n[nH]2)CCCCC1	0.66
COc1ccc(Cn2c(-c3ccc(C)cc3)cc3c2CC(C)(C)CC3=O)cc1	0.8
COc1ccc(OC)c(NC(=O)CSc2nccn2-c2ccc(F)cc2)c1	0.48*
COc1ccc(C(=O)Nc2ccc(Cl)c(-c3nc4cc(C)cc(C)c4o3)c2)cc1OC	1
N#Cc1nc(COc2ccc(Cl)cc2)oc1N1CCCCC1	0.76
Cc1nc2ccccn2c1-c1csc(Nc2ccc(Cl)cc2)n1	0.95
CN1CCN(CCCNC(=O)CC(C(=O)N2CCc3ccccc32)n2ccnc2)CC1 (stereo not given)	0.98
CC(C)c1ccc(NC(=O)C(c2ccc3c(c2)OCO3)N2CCc3ccccc32)cc1 (stereo not given)	0.66
CCCCN(CC)S(=O)(=O)c1ccc(C(=O)Nc2nnc(C)o2)cc1	0.024*
CCOC(=O)c1cnc2c(OC)cccc2c1N1CCN(c2ccccc2)CC1	0.56
O=C(CN1CC(c2ccccc2)CC1=O)N1CCN(c2cccc(Cl)c2)CC1 (stereo not given)	1
COc1cc(C)c(S(=O)(=O)NCCc2c(C)[nH]c3ccc(F)cc23)cc1C	0.95
CC(C)c1nnc(NC(=O)c2ccc(S(=O)(=O)N3CCCC3)cc2)s1	0.96
Cc1ccccc1-c1nc(CN2CCC(C(=O)NC(C)CCc3ccccc3)CC2)c(C)o1 (stereo not given)	0.98
Cc1noc(/C=C/c2cccs2)c1S(=O)(=O)N1CCC(C(=O)Nc2cccnc2)CC1	0.9
Cc1ccc(OCC(=O)Nc2cccc(-c3nc4cc(C)cc(C)c4o3)c2C)c(C)c1	1
COCCCNC(=O)Cn1cnc2sc(C)c(S(=O)(=O)N3CCCCC3)c2c1=O	1.2
COc1ccc(C2Sc3ccccc3NC3=C2C(=O)c2ccccc23)cc1OC (stereo not given)	0.4*
Cc1ccc(N2C(=O)c3ccccc3C2Nc2ccc(C)cc2Cl)nc1 (stereo not given)	0.74
Cc1ccc(-c2nc(Nc3ccc4c(c3)OCCO4)c3ccccc3n2)cc1	1.2
